Assay results reported in PubChem BioAssay (Tox21).
Records with an inconclusive call do not appear. Entries that show only a call come without a potency. Values without a mark were called inactive. The source made the active and inactive calls. The call rests on the fitted dose curve; in most records, active means well fitted cell-killing curve with a large enough effect in the repeat runs; inconclusive means weak or mixed curves, or effect the other way; inactive means no such curve, though single readings can be large or run the other way. Where a SMILES comes first, the peptide text is derived from it. [ ]: non-standard residue; d: D form. pGlu = O=C1CC[C@@H](C(=O)O)N1

Assay: qHTS assay to identify small molecule agonists of the RXR signaling pathway - cell viability counter screen (AID 1159529); further: nearly all actives have a fitted effect of over 50% in size
Details: RXR-alpha-bla HEK293T viability, CellTiter-Glo, 16 h; series mostly up to 76.8 µM
Method in brief: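 RXR-alpha-UAS-bla HEK 293T cells in medium with 2% charcoal-stripped FBS were pre-incubated 5 hr, then compound-treated 16 hr at 37 C. Viability was read by CellTiter-Glo luminescence in the same wells as the beta-lactamase assay, with tetraoctyl ammonium bromide as positive control.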

| Structure (SMILES) | Potency | activity change, negative = cytotoxicity |
| --- | --- | --- |
| O=C(O)CNC(=O)c1ccccc1 | inactive | – |
| CC(C)CC(C)(N)C#N (stereo not drawn) | inactive | – |
| CCOC(=O)c1cnc2c(cnn2CC)c1NN=C(C)C | inactive | – |
| COc1ccccc1OCC1CNC(=O)O1 (stereo not drawn) | inactive | – |
| CO/N=C(\C(=O)N[C@@H]1C(=O)N2C(C(=O)O)=C(CSc3nc(=O)c(O)nn3C)CS[C@H]12)c1csc(N)n1 | inactive | – |
| O=C1CCCCCCCCCCCCCCO1 | inactive | – |
| CCCc1nn(C)c2c(=O)[nH]c(-c3cc(S(=O)(=O)N4CCN(C)CC4)ccc3OCC)nc12 | inactive | – |
| CCCCOC(=O)CCC(C)=O | inactive | – |
| O=CN(CCO)CCO | inactive | – |
| C[N+](C)(CCOc1ccccc1)Cc1cccs1 | inactive | – |
| CC1=NN(c2cccc(S(=O)(=O)O)c2)C(=O)C1 | inactive | – |
| CCOC(=O)C1=NOC(c2ccccc2)(c2ccccc2)C1 | inactive | – |
| CCC(=O)OCc1ccccc1 | inactive | – |
| COc1cc(C(=O)OC(COCCC(C)C)CN2CCOCC2)cc(OC)c1OC (stereo not drawn) | inactive | – |
| CC12CCC(C(=O)C1=O)C2(C)C (stereo not drawn) | inactive | – |
| NC(N)=NCCN1CCCCCCC1 | – | -2.51% [at 0.29 µM] |
| Cc1ncc(COP(=O)(O)O)c(C=O)c1O | inactive | – |
| CC(=O)Oc1cccc(C)c1 | inactive | – |
| CN1[C@@H]2CC[C@H]1CC(OC(=O)C(O)c1ccccc1)C2 (stereo partly drawn) | inactive | – |

| Structure (SMILES) | Potency | activity change, negative = cytotoxicity |
| --- | --- | --- |
| CC(N)C12CC3CC(CC(C3)C1)C2 (stereo not drawn) | inactive | – |
| CCN(CC#N)c1cccc(C)c1 | inactive | – |
| CC1=NN(c2cc(S(=O)(=O)O)ccc2Cl)C(=O)C1N=Nc1ccccc1 (stereo not drawn) | inactive | – |
| CC(=O)c1ccccc1[N+](=O)[O-] | inactive | – |
| C=CCCC(=O)O | inactive | – |
| O=C(O)CC(C(=O)O)S(=O)(=O)O (stereo not drawn) | inactive | – |
| CC(C)CCCO | inactive | – |
| CC(COc1ccccc1)NN (stereo not drawn) | inactive | – |
| Nc1ccn([C@@H]2O[C@H](CO)[C@@H](O)[C@@H]2O)c(=O)n1 | inactive | – |
| CCNC(=O)[C@@H]1CCCN1C(=O)[C@H](CCCN=C(N)N)NC(=O)[C@H](CC(C)C)NC(=O)CNC(=O)[C@H](Cc1ccc(O)cc1)NC(=O)[C@H](CO)NC(=O)[C@H](Cc1c[nH]c2ccccc12)NC(=O)[C@H](Cc1cnc[nH]1)NC(=O)[C@@H]1CCC(=O)N1 ([pGlu]HWSYGLRP-NHEt) | inactive | – |
| CCCCN(CCC(=O)OCC)C(C)=O | inactive | – |
| CCCn1cc[n+](C)c1C | inactive | – |
| Clc1cc(Cl)cc(Cl)c1 | inactive | – |
| CCOC(=O)COc1cc(-n2ncc(C(F)(F)F)c(C)c2=O)c(F)cc1Cl | inactive | – |
| CC(C)COC(=O)c1ccc(N)cc1 | inactive | – |
| CC(=O)OCC(=O)[C@@]1(O)[C@H](C)C[C@H]2[C@@H]3CCC4=CC(=O)C=C[C@]4(C)[C@@]3(F)[C@@H](O)C[C@@]21C | inactive | – |
| O=C(O)CCCC[P+](c1ccccc1)(c1ccccc1)c1ccccc1 | inactive | – |
| CC1=CCC(O)(C(C)C)CC1 (stereo not drawn) | inactive | – |
| [K+] | inactive | – |
